Measurements taken from PubChem BioAssay AID1814 (Broad Institute, 2009).
Screen size: about 300,000 compounds; about 22,000 (7.3%) were called active. Inconclusive results (about 2%) are left out. This is one part of a sample in which actives are shown more often than they occur. Values without a mark were called inactive. No stated cut-off is given here; in the data, active means activity score below about -60%; inconclusive means mostly about -28% to -61%; inactive means positive scores.

Assay: Activators working through SNCA 5'UTR binding (MLPCN) (AID 1814)
Details: alpha-synuclein 5'UTR reporter, activators screen; active compounds read low; tested at 7.5 µM

| Compound | activity score |
| --- | --- |
| COc1ccc(CCn2c(=N)c(C(=O)NCc3ccco3)cc3c(=O)n4cccc(C)c4nc32)cc1 | -87.1% (active) |
| COc1cccc2sc(Nc3nc(C)c(C(C)=O)s3)nc12 | -179% (active) |
| Cc1ccc(OCc2nc3ccccc3n2C)cc1 | -109% (active) |
| COc1ccc2nc(Nc3nc(-c4cc5ccccc5oc4=O)cs3)sc2c1 | -131% (active) |
| CCOC(=O)c1cnc(-n2nc(C)cc2C)nc1NNc1cc(C)nc(-c2ccccc2)n1 | 105% |
| COC(=O)c1sc(NC(=O)c2ccc(OC)cc2OC)nc1C | 101% |
| Cc1ccc(N=C2NC(=O)/C(=C/C=C/c3ccco3)S2)cc1C | -81.5% (active) |
| Cc1cc(C)c(C#N)c(SCC(=O)Nc2ccccc2)n1 | -212% (active) |
| CN(C)c1ccc(/C=N/NC(=O)c2ccc(Cn3cc(Br)cn3)o2)cc1 | -69.3% (active) |
| COc1ccc(-c2nnc(SCC(=O)c3cccs3)o2)c(OC)c1 | -106% (active) |
| O=[N+]([O-])c1ccccc1S(=O)(=O)Nc1cccc2cccnc12 | 59.9% |
| Cn1ccc(NC(=O)Nc2ccc(Cl)cc2)n1 | -80.2% (active) |
| COc1ccc(-c2cn(-c3ccc(OC)cc3)c(=S)[nH]2)cc1 | -129% (active) |
| O=C1c2ccccc2NC(c2ccccc2O)N1NS(=O)(=O)c1ccccc1 (stereo unspecified) | -64.1% (active) |
| Cc1ncc(CC(=O)n2cc(C(=O)c3cc(Cl)ccc3O)cn2)s1 | -71% (active) |
| O=C(c1ccc(Cl)cc1)c1cnc(Nc2ccccc2)s1 | -159% (active) |
| CCc1c(C)sc(NC(=O)c2cccs2)c1C(N)=O | -151% (active) |
| COc1ccc(OCCCn2cccc2/C=C2/C(=N)N3OC(C)=CC3=NC2=O)cc1 | -95.9% (active) |
| O=C(CN1C(=O)COc2ccccc21)Nc1ccc(F)cc1 | -126% (active) |
| COc1ccc(C(=O)Nc2nncs2)c(OC)c1 | -106% (active) |
| CCCCCCOC(=O)NCC(O)c1ccccc1 (stereo unspecified) | -126% (active) |
| CCc1ccc(Oc2coc3cc(OC(=O)c4cc5ccccc5oc4=O)ccc3c2=O)cc1 | -67% (active) |
| CC[n+]1cc(C)ccc1/C=C/c1ccc(N(C)C)cc1 | 90.6% |
| O=C(/C=C/c1ccc2c(c1)OCCO2)c1ccc(O)cc1 | -260% (active) |
| Nc1c(C(=O)Nc2ccc3c(c2)OCCO3)nnn1Cc1ccccc1 | -194% (active) |
| C/C(=N\NC(=O)c1ccc(C)cc1)C1C(=O)c2ccccc2C1=O | -78.5% (active) |

| Compound | activity score |
| --- | --- |
| Oc1ccc(/C=N/NC2=NCCCCC2)c(O)c1 | -141% (active) |
| Cn1c(CCCOc2ccc(Cl)cc2Cl)n[nH]c1=S | -63.6% (active) |
| CC(=NCc1ccco1)c1c(C(F)(F)F)[nH]n(-c2nc3ccccc3s2)c1=O | -117% (active) |
| CC(C)c1ccc(NC(=O)NC2CCCCC2)cc1 | -244% (active) |
| COc1ccccc1C1C2=C(COC2=O)Nc2cc3c(cc21)OCO3 (stereo unspecified) | 98.1% |
| Cn1c(=NC(=O)C2CC2)sc2cc(F)cc(F)c21 | -88% (active) |
| CCOc1cc(/C=N/Nc2cc(C)nc3ccc(C)cc23)ccc1O | -66.2% (active) |
| O=C(Nc1ccon1)c1sc2ccccc2c1Cl | -179% (active) |
| CCOC(=O)C1C(=O)C=C(c2ccc(OC)cc2)CC1c1ccco1 (stereo unspecified) | -74.2% (active) |
| O=c1c2c(-c3ccccc3)ccnc2[nH]n1-c1ccccc1 | -127% (active) |
| CCCCc1ccc(NC(=S)N2CCCC(CO)C2)cc1 (stereo unspecified) | -107% (active) |
| O=C(NC1CCCCC1)c1cc(C2CC2)on1 | -78% (active) |
| COc1ccccc1Cc1nc(-c2ccc(C)cc2)no1 | -97.1% (active) |
| CN(C(=O)CSc1nncc2ccccc12)C1CCCCC1 | -107% (active) |
| O=C(OCc1ccccc1F)c1ccc2c(c1)OCCO2 | -210% (active) |
| CC(=O)Nc1ccc(C(=O)/C=C/c2ccc[nH]2)cc1 | -142% (active) |
| COc1ccc2[nH]c(=O)c(-c3noc(-c4ccc(F)cc4)n3)cc2c1 | -111% (active) |
| FC(F)(F)Oc1ccc(-c2cn3cccnc3n2)cc1 | -80.4% (active) |
| CC(=O)c1ccc(NC(=O)CCc2nnc3ccc(NCc4ccco4)nn23)cc1 | -95.3% (active) |
| Cc1ccc2nc(N3CCN(C(=O)c4ccco4)CC3)sc2c1 | -216% (active) |
| Fc1ccccc1OCCSc1nc2ccccc2o1 | -139% (active) |
| COc1ccc(-c2cn3ccc(C)cc3n2)cc1 | 92.2% |
| O=C(NC1CCCCCCC1)c1cccs1 | -77.8% (active) |
| COc1cccc(NC(=S)C(C#N)=C2N(C)c3ccccc3N2C)c1 | -86.1% (active) |
| C[C@@H]1C[C@@H]2O[C@H]2/C=C\C=C\C(=O)Cc2c(Cl)c(O)cc(O)c2C(=O)O1 | -113% (active) |
